# Out of some 310,000 compounds screened, about 2,200 (0.71%) showed an effect of 50% or more. The effect is printed as a negative number. Only a selection was taken, and strong results are over-represented in it overall.
# Target: human ether-à-go-go-related gene (hERG) potassium channel (human, UniProt Q12809)
# Assay: primary screen, population patch clamp on CHO cells stably expressing hERG; higher = less effect of the substance
# Sequence of human ether-à-go-go-related gene (hERG) potassium channel (Q12809 whole entry, looked up): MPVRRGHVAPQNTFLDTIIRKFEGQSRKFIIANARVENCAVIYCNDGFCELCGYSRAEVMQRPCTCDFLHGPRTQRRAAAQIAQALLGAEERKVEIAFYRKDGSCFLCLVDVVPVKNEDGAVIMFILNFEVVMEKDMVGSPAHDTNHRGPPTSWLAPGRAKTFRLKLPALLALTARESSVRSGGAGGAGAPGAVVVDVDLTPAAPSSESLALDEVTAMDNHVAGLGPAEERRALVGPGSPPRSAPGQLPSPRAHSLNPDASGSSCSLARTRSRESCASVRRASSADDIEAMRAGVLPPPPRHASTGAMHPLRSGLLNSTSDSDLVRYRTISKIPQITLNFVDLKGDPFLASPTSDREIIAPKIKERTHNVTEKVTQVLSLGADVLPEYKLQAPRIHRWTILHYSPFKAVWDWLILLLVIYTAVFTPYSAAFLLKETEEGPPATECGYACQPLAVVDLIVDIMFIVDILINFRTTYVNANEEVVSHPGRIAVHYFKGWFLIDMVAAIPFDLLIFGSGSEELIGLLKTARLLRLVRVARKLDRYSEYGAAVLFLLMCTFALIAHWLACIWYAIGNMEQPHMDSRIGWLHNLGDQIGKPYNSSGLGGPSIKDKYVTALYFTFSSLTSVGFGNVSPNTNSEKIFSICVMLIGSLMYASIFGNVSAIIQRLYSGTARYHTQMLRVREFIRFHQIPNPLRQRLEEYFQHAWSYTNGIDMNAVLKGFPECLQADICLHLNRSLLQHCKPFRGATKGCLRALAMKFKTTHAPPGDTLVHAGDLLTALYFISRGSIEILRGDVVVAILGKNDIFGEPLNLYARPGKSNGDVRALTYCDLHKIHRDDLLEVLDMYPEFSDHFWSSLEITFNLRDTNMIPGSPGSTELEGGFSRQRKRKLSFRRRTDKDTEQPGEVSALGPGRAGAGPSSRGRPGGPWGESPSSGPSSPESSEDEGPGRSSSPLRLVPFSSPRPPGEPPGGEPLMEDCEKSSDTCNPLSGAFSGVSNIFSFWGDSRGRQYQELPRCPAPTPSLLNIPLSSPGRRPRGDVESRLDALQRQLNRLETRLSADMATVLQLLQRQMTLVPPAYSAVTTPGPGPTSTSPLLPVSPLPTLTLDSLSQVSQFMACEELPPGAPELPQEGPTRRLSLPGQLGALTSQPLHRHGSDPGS
row,SMILES,"hERG current change (%, negative = inhibition) at 1uM [%]"
1,CSCCC(NC(=O)c1cc(C(C)(C)C)oc1C)C(=O)O (centres unmarked),15.6
2,CCn1cc(CN2CCC(n3nccc3NC(=O)c3cccc(F)c3)CC2)cn1,6.11
3,CC1CCCN(CC(O)COc2ccc(Cl)cc2)C1.Cl (centres unmarked),-32.2
4,COc1ccc(NC(=O)C2CCN(C(=O)c3ccc(OC)cc3)CC2)cc1,-69.6
5,Cc1ccc(NC(=O)COc2ccc(S(=O)(=O)N3CCOCC3)cc2)cc1,13.6
6,c1ccc(CN2CCC(Nc3ncnc4sccc34)CC2)cc1,-31.2
7,Cc1cc(N2CCN(c3nc4ccccc4s3)CC2)n2ncnc2n1,-74.9
8,O=C(Nc1ccccc1N1CCOCC1)c1ccc([N+](=O)[O-])o1,-1
9,COc1cc(CN2CCCC(C(=O)c3ccc(SC)cc3)C2)cc(Cl)c1O (centres unmarked),-3.13
10,O=P1(O)C=C(c2ccccc2)OC(c2ccccc2)=C1,14.1
11,CCOC(=O)C1(Cc2ccc(Cl)cc2)CCN(Cc2cn(CC)nc2C)CC1,-28.5
12,COc1cc(C(=O)N2CCC(n3cnc4cc(F)ccc43)CC2)cc(OC)c1OC,-9.25
13,O=C(CCN1CCN(C/C=C/c2ccccc2)CC1)Nc1cccc(F)c1,-62.6
14,COc1ccc(S(=O)(=O)NCc2c(-c3ccccc3)noc2C)c(OC)c1,3.4
15,N#Cc1ccc(CN2CCN(C(=O)CCNS(=O)(=O)c3ccc(F)c(F)c3)CC2)cc1,-62.3
16,O=C(CCCc1ccccc1)N1CCN(C2CCCCC2)CC1,-23.6
17,COc1ccc(C(F)(F)F)cc1NC(=O)c1nc2nc(C)cc(C(F)F)n2n1,17.2
18,Cl.Nc1ccc(N2CCN(CCCCN3C(=O)C4CCCN4C3=O)CC2)cc1.O (centres unmarked),18.3
19,COc1cc(CN2CCC(CO)(CCOc3ccccc3)CC2)cc(OC)c1OC,3.71
20,Cc1[nH]c2ccccc2c1C(=O)CN1CCN(C/C=C/c2ccccc2)CC1,-50.4
21,CCOc1ccc(N2CC(C(=O)Nc3ccccc3N3CCOCC3)CC2=O)cc1 (centres unmarked),4.41
22,Cn1c(CN2CCCCC2)nc2cc(NS(=O)(=O)c3ccc(F)cc3)ccc21,-21.8
23,CN1C(=O)C(Cc2cccs2)C(=O)N(C)C1=O,15.2
24,COc1ccc(C)cc1S(=O)(=O)NCC(c1ccc2c(c1)OCO2)N1CCOCC1 (centres unmarked),5.86
25,C=CCNC(=S)N1CCN(c2ccc([N+](=O)[O-])cc2)CC1,-52.1

row,SMILES,"hERG current change (%, negative = inhibition) at 1uM [%]"
1,Cc1oc(-c2ccccc2F)nc1CN1CCC(C(=O)NC2CC2)CC1,0.032
2,O=C(O)c1ccc2c(c1)C(=O)N(c1cc([N+](=O)[O-])ccn1)C2=O,10.8
3,Cc1ccc(C(=O)N/C(=C/c2ccc(-c3cccc([N+](=O)[O-])c3)o2)C(=O)NCCCN(C)C)cc1,-73.3
4,CC1CCN(C(CNS(=O)(=O)c2ccccc2)c2ccccc2)CC1 (centres unmarked),3.61
5,COc1ccc(CCn2c(=N)c(C(=O)NCC3CCCO3)cc3c(=O)n4ccccc4nc32)cc1OC (centres unmarked),-79.9
6,COC(C[C@@H]1O[C@@H]1[C@H](O)COCc1ccccc1)OC,10.5
7,O=C(N/C(=C\c1cccc([N+](=O)[O-])c1)C(=O)N1CCOCC1)c1ccc([N+](=O)[O-])cc1,-2.31
8,NC(=O)CSc1n[nH]c(=O)n1CCc1ccccc1,10.4
9,O=C1CSC2(CCCCC2)N1CCO,12.4
10,CCS(=O)(=O)N1CCN(S(=O)(=O)c2ccc3ccccc3c2)CC1,13
11,COc1cc(C(=O)O)ccc1OCc1ccncc1,14.1
12,CCN(CC)CCN(C(=O)C1=COCCO1)c1nc2ccc(C)cc2s1.Cl,-34
13,CCCCN(CCCC)c1ccc(C(=O)c2ccccc2C(=O)O)c(O)c1,-50.5
14,CC1(C)C2CC=C(/C=N/NC(=O)C(N)=O)C1C2 (centres unmarked),10.3
15,O=C1CC(N2CCN(C/C=C/c3ccccc3)CC2)C(=O)N1CCc1ccccc1 (centres unmarked),-4.01
16,CCOC(=O)c1c(C)nc2ncccn12,2.38
17,O=C(COc1ccc(-n2cnnn2)cc1)N1CCN(c2ccc(F)cc2)CC1,-60.3
18,COc1ccc(C(=O)C2CCCN(CCO)C2)c(C)c1 (centres unmarked),12.5
19,O=S(=O)(c1ccc(F)c(F)c1)N1CCN(Cc2ccc3c(c2)OCO3)CC1,-9.04
20,O=C(O)c1cc2ccccc2cc1Nc1ccccc1,6.84
21,CCOC(=O)/C(C#N)=C/C=C1\C=Cc2ccccc2N1CC,14.8
22,CN(C)c1cccc(C(=O)OC(C(=O)Nc2ccc(Cl)cc2C(F)(F)F)c2ccccc2)c1 (centres unmarked),0.322
23,CCCn1c(C)cc(/C=C(\C#N)C(=O)OCC(=O)N(C)c2c(N)n(Cc3ccccc3)c(=O)[nH]c2=O)c1C,11
24,Cc1ccccc1SC1CCN(Cc2nc(C3CC3)no2)CC1,-1.23
25,CC(C)c1ccc(NC(=O)CSc2nnc(-c3ccccn3)n2C)cc1,-4.65

row,SMILES,"hERG current change (%, negative = inhibition) at 1uM [%]"
1,O=P1(Nn2cnnc2)C=C(c2ccccc2)OC(c2ccccc2)=C1,-9.39
2,CCOc1ccc2nc(C)cc(Nc3ccc4c(c3)OCCO4)c2c1.Cl,-47
3,CCOC(=O)c1oc2ccccc2c1NC(=O)c1ccc(S(=O)(=O)N2CCCC2)cc1,-6.45
4,Cc1cccn2c(=O)c3cc(C#N)c(=N)n(CCCN4CCOCC4)c3nc12,-78.1
5,CC(C)OC(=O)COc1cc(O)c2c(=O)cc(-c3ccccc3)oc2c1,10.8
6,COc1cccc(N2CCN(CC(=O)c3c(C)[nH]c4ccccc34)CC2)c1,-10.9
7,CSc1ccc(/C=c2\s/c(=C\C(=O)C(C)(C)C)n(CC(=O)NCCC3=CCCCC3)c2=O)cc1,-3.41
8,O=C(CSc1ncn(-c2ccccc2)n1)N1CCc2ccccc21,1.39
9,CCCCCCCCOC(=O)c1nc(Cl)c(Cl)c(N)c1Cl,-64.4
10,CC(C)(C)SCCNC(=O)c1ccc(Cl)c([N+](=O)[O-])c1,8.24
11,CC(=O)c1ccc(N2CCN(CC(O)COCc3ccco3)CC2)cc1 (centres unmarked),-29.3
12,Cc1cc(N(C)C)c(C#N)c(=O)[nH]1,12.4
13,CCOC(=O)C(NC(C)=O)(Nc1ccc(S(=O)(=O)Nc2ncccn2)cc1)C(F)(F)F (centres unmarked),18.1
14,O=C(Nc1ccc2oc(-c3ccc4ccccc4c3)nc2c1)c1ccc2c(c1)OCCO2,16.3
15,Cc1cccc(OCC(=O)N2CCC3(CC2)CC(=O)c2ccccc2O3)c1,-6.58
16,CC(C)=CCCC(C)CN1CCC(n2nccc2NC(=O)c2cccnc2)CC1 (centres unmarked),-5.79
17,Cc1ccc(NP(=O)(Oc2ccccc2F)Oc2ccccc2F)cc1,-1.69
18,N#CC1=C(N)Oc2nc[nH]c(=O)c2C1c1cccs1 (centres unmarked),17.3
19,O=C(NCCCn1ccnc1)/C(=C/c1ccccc1)NC(=O)c1ccccc1,-47.6
20,COc1cccc(S(=O)(=O)Nc2noc3ccccc23)c1,14
21,Cc1ccc(N2CCN(C(=S)Nc3ccc(Cl)cc3)CC2)cc1,13.4
22,Cn1c(CSCc2ccc(Cl)c(Cl)c2)nnc1SCC(=O)Nc1nccs1,2.81
23,COc1cc(CN2CCC(n3nccc3NC(=O)CCCc3ccccc3)CC2)ccc1F,9.25
24,O=C(O)C(=O)O.OC(COC(c1ccc(F)cc1)c1ccc(F)cc1)CN1CCCC1 (centres unmarked),-62
25,O=[N+]([O-])c1cccc(N(CC(O)CN2CCCCC2)S(=O)(=O)c2ccccc2)c1 (centres unmarked),-24.2

row,SMILES,"hERG current change (%, negative = inhibition) at 1uM [%]"
1,COc1ccc(/C=C/CN2CCC(Oc3ccc(C(=O)N4CCCCC4)cc3)CC2)cc1,-15.6
2,CC1CCN(CCCCOc2ccc(C(=O)c3ccccc3)cc2)CC1.O=C(O)C(=O)O,-72.4
3,CC(C(=O)N1CCN(c2ccc([N+](=O)[O-])cc2)CC1)N1C(=O)C2CC=CCC2C1=O (centres unmarked),-50.2
4,N=c1c(C(=O)NC2CCCC2)cc2c(=O)n3ccccc3nc2n1Cc1ccccc1,-55.9
5,Cc1csc(NC(=O)CSc2nnc(C)n2Cc2ccco2)n1,7.95
6,CC(C)c1ccc(C(=O)NCCCN2CCN(CCCNC(=O)c3ccc(C(C)C)cc3)CC2)cc1,-86.4
7,CCCn1ncc(CN2CCC(C(=O)Nc3cccc(-c4cccc(F)c4)c3)CC2)c1C,-60.6
8,CC1CCc2nc3ccccc3c(C(=O)OCC(=O)NC3CCS(=O)(=O)C3)c2C1 (centres unmarked),13
9,COCCN1Cc2cccc(C(=O)NCc3ccccc3OC)c2C1=O,3.2
10,O=C(CN1CCN(c2cccc(Cl)c2)CC1)Nc1ccc([N+](=O)[O-])cc1C(=O)Nc1ccccc1F,11.4
11,CN1CCN(c2ccc(CNS(=O)(=O)Cc3cccc(C(F)(F)F)c3)cc2)CC1,7.74
12,CNc1ccc(/C=C/C(=O)c2cccc3ccccc23)cc1[N+](=O)[O-],7.91
13,CCCN1C(=O)c2ccc(C(=O)Nc3ccccc3C(=O)O)cc2C1=O,18
14,O=C1C2CCCCN2C(=O)N1CCCN1CCN(c2ccc(F)cc2)CC1 (centres unmarked),-3.12
15,Cn1c([O-])c(Cc2cccc(Cl)c2Cl)c(=O)n(C)c1=O.[NH4+],17.5
16,Cc1nc2nc(N)nn2c(C)c1C/C=C/c1ccccc1,2.83
17,CCCC(=O)NC(=S)Nc1ccc(NC(=O)c2cccs2)cc1,-3.11
18,O=C(CCC1CCCCC1)NCCN1C2=NC[C@H](Cc3ccc(O)cc3)N2C[C@H]1Cc1ccc(O)cc1,12.5
19,CN1C(=O)/C(=C\c2cc(Br)cs2)c2ccccc21,12.7
20,COc1ccc(S(=O)(=O)NCC(c2cccnc2)N2CCN(c3ccccc3)CC2)cc1C (centres unmarked),-1.72
21,CCOC(=O)C1=C(Cc2ccc(F)cc2)C(=O)c2ccccc2C1=O,6.27
22,CO/N=C/c1ccc(N2CCN(C(=O)c3ccc(Cl)cc3Cl)CC2)c([N+](=O)[O-])c1,-18.5
23,Nc1c2c(nc3ccn(Cc4ccccc4)c(=O)c13)CCC2,-59
